Structures are written as SMILES.

The assay deals with Noggin (protein binding on small-molecule microarray). The assay is described as follows: small molecules binding Noggin protein – biochemical, 635/667 nm fluorescence, primary screen (AID 1095).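 Further: score merges 667 nm feature fluorescence with signal to noise over triplicate slides.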 The note with it: 635 nm fluorescence, higher = more signal.
Regarding `CCCNC(=O)[C@@]1(Sc2ccc(C)cc2)CC(=O)N(Cc2ccccc2Cl)[C@@H]1c1ccc(CO)cc1`, the composite z-score was 1.06. Regarding `C[C@H]1COC(=O)[C@H](Cc2ccccc2)NC(=O)[C@@H](C)COC(=O)[C@H](Cc2ccccc2)NC1=O`, the composite z-score was determined as 0.996.

Compound `CC(C)N1CC=CC23O[C@@H]4/C=C\CCCOC(=O)C4[C@H]2C(=O)N(CCO)[C@@H]3C1=O` (some centres not stated) registered a composite z-score of -0.715. As for `COC(=O)[C@@]1(Cc2ccc(OC)cc2)[C@H]2c3cc(C(=O)N(C)C)n(CCc4ccc(OC)c(Br)c4)c3C[C@H]2CN1C(=O)c1ccccc1`, the figure is -0.54; as for `COCCOC(=O)N1C(=O)[C@@]2(c3cc(C#CCCO)ccc31)[C@H](c1ccc(O)cc1)N1[C@H](c3ccccc3)[C@H](c3ccccc3)OC(=O)[C@H]1[C@@H]2C(=O)Nc1nc2ccccc2s1`, 1.39. As for `C=CC[C@]1(C(=O)N2CCCCC2)N=C(c2ccc(OCCCO)cc2)O[C@H]1c1ccccc1N=[N+]=[N-]`, the figure is 1.17. Next, `CCCC=C(CCC)[C@@H](NS(=O)(=O)c1cccc(C(F)(F)F)c1)c1ccc(C(=O)OC)cc1`: 1.3. Consider `COc1ccc([Si](C)(C)[C@@H]2[C@@H](CC(=O)N(CCO)Cc3ccccc3)O[C@]3(C(=O)N(Cc4cccc(N5CCC5=O)c4)c4ccccc43)[C@H]2C)cc1`, for which the composite z-score was 1.33. As for `COc1cc([C@@H]2N[C@H](C(=O)O)Cc3c2[nH]c2ccccc32)cc(OC)c1OC`, the figure is 0.367. Next, `COCC(=C=CC[C@H](O)c1ccc(OCCO)cc1)C[C@H](O)c1ccccn1`: 0.0559; `COCCOC(=O)N1C(=O)[C@@]2(c3cc(C#CC4(O)CCCCCC4)ccc31)[C@H](C(=O)N1CCCCCCC1)[C@H]1C(=O)O[C@H](c3ccccc3)[C@H](c3ccccc3)N1[C@@H]2c1ccc(O)cc1`: 0.906; `C=CCC(OC(C)=O)[C@@H]1[C@@H](N(Cc2cc3ccccc3o2)C(=O)c2ccc(C)cc2)c2cc(OCCCO)ccc2N1C(=O)c1ccc2ccccc2n1` (some centres not stated): 0.11. As for `C=C(COC)C(=O)CC[C@H](OC(=O)c1ccccc1-c1ccccc1C(=O)O)c1cccc(OCCO)c1`, the figure is 2.09. With `CC(C)[Si](OCC[C@H]1O[C@]2(C(=O)N(Cc3ccccc3)c3ccccc32)[C@@H](C)[C@@H]1[Si](C)(C)O)(C(C)C)C(C)C`, the composite z-score was -0.139. As for `CO[C@H]1COC(=O)CC=C[C@H](C)[C@@H](OC)COC(=O)CC=C[C@@H]1C`, the figure is 0.764; as for `COCCOC(=O)N1C(=O)[C@@]2(c3cc(C#CC4=CCCCC4)ccc31)[C@H](C(=O)NC[C@H](O)c1ccccc1)[C@H]1C(=O)O[C@H](c3ccccc3)[C@H](c3ccccc3)N1[C@@H]2c1ccccc1OCCO`, 1.13; as for `COc1cc2c(cc1OC)CN(C(=O)[C@H]1[C@@H]3C(=O)O[C@@H](c4ccccc4)[C@@H](c4ccccc4)N3[C@@H](c3ccc(O)cc3)[C@]13C(=O)Nc1ccc(C#CC4(O)CCCCCC4)cc13)CC2`, 1.72. On to `CN(C)C(=O)[C@@]1(Cc2ccccc2N=[N+]=[N-])N=C(c2ccc(OCCCO)cc2)O[C@H]1c1ccccc1CN=[N+]=[N-]`, for which the composite z-score was found to be 1.35.

Take `CO[C@H]1COC(=O)[C@@H](C)COC(=O)[C@H](Cc2ccccc2)NC(=O)CC=C[C@H]1C`: the composite z-score came to 1.26. `CC(=O)NCCCC[C@@H]1NC(=O)[C@H]2C[C@@H](C(=O)NCCCCCCN(C)C)[C@@H](c3cccc(OCCO)c3)N2C1=O` yielded a composite z-score of 1.87.

Regarding `C=CCC(OC(C)=O)[C@@H]1[C@@H](N(Cc2ccc(-c3ccccc3)cc2)C(=O)c2ccc(-c3ccccc3)cc2)c2cc(OCCCO)ccc2N1C(=O)Cc1ccc(OC)cc1` (some centres not stated), the composite z-score was -0.0508. The compound `COCCCNC(=O)[C@@H]1c2ccccc2C(=O)N(CC23CC4CC(CC(C4)C2)C3)[C@H]1c1ccc(CO)cc1` yielded a composite z-score of 0.39. Next, `C=CCN1C(=O)[C@]2(O[C@H](CCn3cc(CCO)nn3)[C@@H]([Si](C)(C)c3ccc(OC)cc3)[C@@H]2C)c2cc(NC(=O)c3ccc(OC)cc3)ccc21`: 1.03; `C=C(CCCC)/C(=C/C[C@@H](OC(=O)c1ccncc1)c1ccc(CO)o1)c1cnc2ccccc2c1`: 1.64. Next, `COC(=O)Cn1c(C(=O)N2CCCC2)cc2c1C[C@H]1CN(C(=O)c3ccccc3)[C@@](Cc3ccc(OC)cc3)(C(=O)OC)[C@@H]21`: -1.02.

Regarding `C=C(CCCC)C(=O)CC[C@@H](OC(C)=O)c1ccccc1OCCO`, the composite z-score was -0.61. On to `CCOC(=O)C[C@H]1[C@H](OC(=O)c2cc3ccccc3oc2=O)[C@@H](NC(=O)C2CCCCC2)c2cc(OCCCO)ccc2N1C(=O)c1ccc2ccccc2n1`, for which the composite z-score amounted to 0.87.

These data come from PubChem BioAssay.
